PubChem BioAssay (EPA / NIEHS)
A structure can be active in one record and inactive in another. Active and inactive are the calls of the source. The calls were made as follows: active = hit-call score of the fitted dose curve at least 0.9, where 1 is the maximum; inactive = score below 0.9.

experiment: ATG_CMV_CIS: Attagene CIS-FACTORIAL HepG2 Assay for human CMV (Internal Marker) (AID 2282928); conditions: HepG2 CMV promoter reporter, transcription factor profiling; actives raise or lower the signal;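 also: endpoint acts as a background internal control marker rather than a target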
Experimental: ATG_CIS is a cell-based, multiplexed-readout assay that uses HepG2, a human liver cell line, with measurements taken at 24 hours after chemical dosing in a 24-well plate.ATG_CMV_CIS is one of 52 assay component(s) measured or calculated from the ATG_CIS assay. It is designed to make measurements of mRNA induction, a form of inducible reporter, as detected with fluorescence intensity signals by Reverse transcription polymerase chain reaction (RT-PCR) and Capillary electrophoresis technology.Data from the assay component ATG_CMV_CIS was analyzed into 1 assay endpoint. This assay endpoint, ATG_CMV_CIS, was analyzed with bidirectional fitting relative to DMSO as the negative control and baseline of activity. Using a type of inducible reporter, measures of mRNA for gain or loss-of-signal activity can be used to understand the background control at the transcription factor-level as they relate to the gene . Furthermore, this assay endpoint can be referred to as a secondary readout, because this assay has produced multiple assay endpoints where this one serves a background control function. To generalize the intended target to other relatable targets, this assay endpoint is annotated to the background measurement intended target family, where the subfamily is internal marker.
Human liver HepG2 cells are transiently transfected with multiple reporter transcription units (MRTUs) in 6-well plates using FuGene 6 reagent (Roche; 3 ml FuGene/1 mg DNA). The MRTU constructs are regulated by a cis-regulating element (promoter). […] A major difference between the CIS and TRANS system is that in CIS activities of endogenous TFs are measured, whereas the TRANS assay evaluates changes in activities of exogenous, chimeric NR-Gal4 proteins. […] At the end of 24 hour incubation, total RNA was isolated using TriZol reagent (Invitrogen). The isolated RNA is then reverse-transcribed using oligo(dT) primer and Mo-MLV reverse transcriptase (Invitrogen) with DNAse I (Ambion) treatment for 30 min. The one-tenth of the produced cDNA was amplified by PCR using Taq DNA polymerase (Invitrogen) and two reporter sequence-specific primers. The PCR products were fluorescently labeled by primer extension with 6-arboxyfluorescein (6-FAM) 5'-labeled reporter sequence-specific primer (2 min at 95 C, 20 s at 68 C and 10 min at 72 C) and these products were digested with 5U of HpaI (New England Biolabs) for 2h at 37 C. The fragments were purified using Qiaquick PCR columns (Qiagen), analyzed on an ABI 3130xL genetic analyzer (Applied Biosystems) with peak positions identified by using a set of X-rhodamine (ROX)-labeled MapMarker1000 molecular weight standards (BioVentures). The raw capillary electrophoresis data was processed using Attagraph software (Attagene).

AC50, active:
O=C1c2ccc(O)c(O)c2C(=O)c2c(O)ccc(O)c21 4.28 µM, COc1ccccc1NC(=O)c1cc2ccccc2cc1O 100 µM, CCOC(=O)c1nc(C(Cl)(Cl)Cl)n(-c2ccc(Cl)cc2Cl)n1 29.6 µM, CS(=O)(=O)c1ccc([C@@H](CC2CCCC2)C(=O)Nc2cnccn2)cc1Cl 136 µM, CCCCCCCCCCCC[N+](C)(C)CCCCCCCCCCCC 182 µM, CC(C)C=O 87.6 µM

outcome, inactive:
FC1(F)C=CC(F)(F)C1(F)F, CC[N+](CC)(CC)Cc1ccccc1, CN(Cc1cnc2nc(N)nc(N)c2n1)c1ccc(C(=O)N[C@@H](CCC(=O)O)C(=O)O)cc1, Oc1ccc(Cc2ccccc2O)cc1, Cc1ccc(N=Nc2c(O)ccc3ccccc23)c(C)c1, COc1cc([N+](=O)[O-])ccc1N, CCC(C)c1ccccc1O (stereo not given), FC(F)(F)C(F)(F)C(F)(F)Br, CCCCCCCCC(C)=O, C=CC(=O)OCCC(F)(F)C(F)(F)C(F)(F)C(F)(F)C(F)(F)C(F)(F)C(F)(F)C(F)(F)F, CC(=O)Nc1ccc(O)cc1, CCCCCCCCCCCCCCCC(=O)OC, C[N+](C)(CCCNS(=O)(=O)CCC(F)(F)C(F)(F)C(F)(F)C(F)(F)C(F)(F)C(F)(F)F)CC(=O)[O-], O=C(OC(=O)C(F)(F)C(F)(F)F)C(F)(F)C(F)(F)F, CC(C)(C)c1ccc(CCC=O)cc1, NC(C(F)(F)F)C(F)(F)F, CC(C)(O)C(=O)c1ccccc1, CCCCN(C)C, CCOC=O, CCc1cccc(CC)c1N(COC)C(=O)CS(=O)(=O)O, CCN(CCC#N)c1ccccc1, CC(C)C=O, O=C(Nc1cccc([N+](=O)[O-])c1)c1cc2ccccc2cc1O, O=C(O)c1cccc(C(=O)O)n1, Cc1ccccc1C(OCCN(C)C)c1ccccc1 (stereo not given), O=S(=O)(O)c1ccc2cc(O)ccc2c1, O=C1NS(=O)(=O)c2ccccc21, CCOC(=O)CN[C@@H](C(=O)N1CC[C@H]1C(=O)NCc1ccc(/C(N)=N/O)cc1)C1CCCCC1, CCC(=O)C=Cc1ccc(OC)cc1, C=Cc1ccc(O)c(OC)c1, Nc1ccn([C@@H]2O[C@H](CO)[C@@H](O)C2O)c(=O)n1 (stereo not given in full), CCC(C)c1nccnc1OC (stereo not given), O=P(O)(O)CCC(F)(F)C(F)(F)C(F)(F)C(F)(F)C(F)(F)C(F)(F)C(F)(F)C(F)(F)F, CCCCCCc1ccc(N)cc1
